Results published in PubChem BioAssay (NCI).
Values joined by “and” are separate entries in the source; they are usually repeats but may differ in a detail not shown here. Equal values may be shown once. About 83,000 compounds went through this panel and 20% of them were active in at least one assay; those are over-represented in the sample as a whole.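 Step 1: grow cells in 96-well plates. Step 2: add test compound at a single concentration. Step 3: incubate 48 h. Step 4: record percent growth.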 Active and inactive are the calls of the source. Rule for the calls: active = growth percent below 10; inactive = the rest.

Assays:
Experiment in all cases: NCI-60 one-dose screen, 48 h (100 = growth as untreated, 0 = no growth, -100 = all killed)
Details in all cases: 10 µM unless noted
[1] = tested on: SR leukemia
[2] = tested on: RPMI-8226 leukemia
[3] = tested on: OVCAR-8 ovarian
[4] = tested on: OVCAR-5 ovarian
[5] = tested on: OVCAR-4 ovarian
[6] = tested on: SK-OV-3 ovarian
[7] = tested on: IGROV1 ovarian
[8] = tested on: OVCAR-3 ovarian
[9] = tested on: HS 578T breast
[10] = tested on: NCI/ADR-RES ovarian
[11] = tested on: T-47D breast
[12] = tested on: BT-549 breast
[13] = tested on: MDA-MB-435 melanoma
[14] = tested on: SW-620 colon
[15] = tested on: MCF7 breast
[16] = tested on: HCT-116 colon
[17] = tested on: HCC-2998 colon
[18] = tested on: KM12 colon

SMILES	growth [1]	growth [2]	growth [3]	growth [4]	growth [5]	growth [6]	growth [7]	growth [8]	growth [9]	growth [10]	growth [11]	growth [12]	growth [13]	growth [14]	growth [15]	growth [16]	growth [17]	growth [18]
O=C(O)C1C2C=CC(C2)C1C(=O)O (stereo unspecified)	108% (inactive) and 36.9% (inactive) and 94.8% (inactive)	103% (inactive) and 29.3% (inactive) and 98.3% (inactive)	103% (inactive) and 27.9% (inactive)	102% (inactive) and 35.6% (inactive) and 98.9% (inactive)	99.2% (inactive) and 106% (inactive)	113% (inactive) and 65.1% (inactive) and 106% (inactive)	95.2% (inactive) and 25.2% (inactive) and 106% (inactive)	113% (inactive) and 41.1% (inactive) and 108% (inactive)	102% (inactive) and 105% (inactive)	104% (inactive) and 112% (inactive) and 118% (inactive)	103% (inactive) and 79.5% (inactive) and 101% (inactive)	96.8% (inactive) and 58.3% (inactive) and 105% (inactive)	101% (inactive) and 19.1% (inactive) and 100% (inactive)	104% (inactive) and 22.1% (inactive) and 103% (inactive)	97.4% (inactive) and 5.27% (active) and 104% (inactive)	104% (inactive) and 17.3% (inactive) and 112% (inactive)		
c1ccc(NCc2ccc3c(c2)OCO3)cc1	92.5% (inactive) and 92.2% (inactive)	99.6% (inactive) and 93.7% (inactive)	98.1% (inactive)	110% (inactive) and 98% (inactive)	106% (inactive) and 108% (inactive)	92.4% (inactive) and 99.3% (inactive)	118% (inactive) and 102% (inactive)	103% (inactive) and 105% (inactive)	109% (inactive) and 104% (inactive)	106% (inactive) and 105% (inactive)	94.3% (inactive) and 110% (inactive)	99.4% (inactive) and 85.2% (inactive)	111% (inactive) and 98.2% (inactive)	102% (inactive) and 101% (inactive)	99.7% (inactive) and 102% (inactive)	103% (inactive) and 98.3% (inactive)	102% (inactive) and 112% (inactive)	103% (inactive) and 102% (inactive)
CCN(CC)C(=S)SSC(=S)N(CC)CC	3.32% (active) and 89% (inactive)	45.4% (inactive) and 110% (inactive)	65.8% (inactive) and 89.4% (inactive)	86% (inactive) and 100% (inactive)	76.6% (inactive) and 94.6% (inactive)	98.7% (inactive) and 102% (inactive)	77.5% (inactive) and 113% (inactive)	68.3% (inactive) and 108% (inactive)	111% (inactive)	84.1% (inactive) and 106% (inactive)	79.4% (inactive) and 87.3% (inactive)	90.6% (inactive) and 90.3% (inactive)	83.3% (inactive) and 106% (inactive)	77.2% (inactive) and 109% (inactive)	71.4% (inactive) and 95.9% (inactive)	58.6% (inactive) and 93.8% (inactive)	91.9% (inactive) and 102% (inactive)	88.8% (inactive) and 97.5% (inactive)
N#CCCOc1ccccc1	104% (inactive)	103% (inactive)	98.9% (inactive)	107% (inactive)	98.8% (inactive)	97% (inactive)	102% (inactive)	114% (inactive)	99.5% (inactive)	112% (inactive)	96.5% (inactive)	88.2% (inactive)	96.4% (inactive)	106% (inactive)	94.1% (inactive)	106% (inactive)	110% (inactive)	106% (inactive)
NC(=O)c1ccccc1OCC(O)CO (stereo unspecified)	94.9% (inactive)	99% (inactive)	104% (inactive)	99.5% (inactive)	103% (inactive)	109% (inactive)	108% (inactive)	106% (inactive)	117% (inactive)	119% (inactive)	130% (inactive)	109% (inactive)	90% (inactive)	101% (inactive)	94.1% (inactive)	112% (inactive)	114% (inactive)	115% (inactive)
CC(C)Cc1ccc(C(C)C(=O)NCc2ccc(Cn3c(=O)sn(CCCCl)c3=O)cc2)cc1 (stereo unspecified)	108% (inactive) and 3.82% (active)	99.8% (inactive) and -30.9% (active)	94.5% (inactive) and -3.85% (active)	105% (inactive) and -52.9% (active)	79.8% (inactive) and -94.2% (active)	107% (inactive) and 69.5% (inactive)	99.3% (inactive) and -79.1% (active)	98.2% (inactive) and -83.4% (active)	106% (inactive) and -11% (active)	99.4% (inactive) and -32.1% (active)	57% (inactive) and -46.4% (active)	92.3% (inactive) and -67.8% (active)	101% (inactive) and -83.6% (active)	87.3% (inactive) and -72.3% (active)	57.3% (inactive) and -31.3% (active)	92.4% (inactive) and -65.6% (active)	95.7% (inactive) and -44.7% (active)	
O=c1c2ccccc2nc2n1Cc1nc3ccccc3c(=O)n1C2	85.9% (inactive)	93% (inactive) and 102% (inactive)	112% (inactive) and 110% (inactive)	101% (inactive) and 102% (inactive)	95.2% (inactive) and 108% (inactive)	112% (inactive) and 110% (inactive)	88% (inactive) and 106% (inactive)	92.6% (inactive) and 112% (inactive)	91.7% (inactive) and 114% (inactive)	102% (inactive) and 105% (inactive)	106% (inactive) and 108% (inactive)	89.8% (inactive) and 94.1% (inactive)	93.5% (inactive) and 101% (inactive)	97.3% (inactive) and 103% (inactive)	84.5% (inactive) and 97.9% (inactive)	111% (inactive) and 94.6% (inactive)	106% (inactive) and 104% (inactive)	99.6% (inactive) and 101% (inactive)
CC(=O)c1ccccc1O	79% (inactive)	106% (inactive) and 103% (inactive)	112% (inactive) and 101% (inactive) and 105% (inactive)	102% (inactive) and 98.4% (inactive) and 116% (inactive)	110% (inactive) and 107% (inactive) and 111% (inactive)	114% (inactive) and 102% (inactive) and 101% (inactive)	102% (inactive) and 105% (inactive) and 101% (inactive)	114% (inactive) and 109% (inactive) and 106% (inactive)	95.7% (inactive) and 109% (inactive) and 98.9% (inactive)	100% (inactive) and 98.6% (inactive) and 103% (inactive)	107% (inactive) and 81.2% (inactive) and 103% (inactive)	95.9% (inactive) and 110% (inactive) and 91.1% (inactive)	105% (inactive) and 111% (inactive) and 109% (inactive)	103% (inactive) and 105% (inactive) and 113% (inactive)	102% (inactive) and 94% (inactive) and 101% (inactive)	97.8% (inactive) and 92.6% (inactive) and 101% (inactive)	99.7% (inactive) and 102% (inactive) and 97.2% (inactive)	103% (inactive) and 100% (inactive) and 110% (inactive)
Nc1nc2ncc(CNc3ccc(C(=O)N[C@@H](CCc4nn[nH]n4)C(=O)O)cc3)nc2c(=O)[nH]1	95.6% (inactive)	106% (inactive) and 95.5% (inactive)	106% (inactive) and 90.2% (inactive)	88.3% (inactive) and 103% (inactive)	100% (inactive) and 116% (inactive)	103% (inactive) and 104% (inactive)	99.6% (inactive) and 106% (inactive)	98.6% (inactive) and 113% (inactive)	110% (inactive) and 95.3% (inactive)	103% (inactive) and 101% (inactive)	103% (inactive) and 95.9% (inactive)	88.7% (inactive) and 107% (inactive)	101% (inactive) and 110% (inactive)	98.5% (inactive) and 104% (inactive)	94.2% (inactive) and 93.7% (inactive)	94.1% (inactive) and 98.9% (inactive)	99.2% (inactive) and 104% (inactive)	94.5% (inactive) and 103% (inactive)
O=C(CN1CCN(c2cc3c(cc2F)c(=O)c(C(=O)O)cn3C2CC2)CC1)Nc1ccc(Cl)cc1	71.1% (inactive) and 71.4% (inactive)	72.2% (inactive)	78.8% (inactive) and 95% (inactive)	105% (inactive) and 96% (inactive)	85.3% (inactive) and 83.2% (inactive)	63.4% (inactive) and 82.2% (inactive)	93.8% (inactive) and 97.3% (inactive)	94.4% (inactive) and 102% (inactive)	87.7% (inactive) and 93.6% (inactive)	101% (inactive) and 96.9% (inactive)	59.1% (inactive) and 92.4% (inactive)	55.8% (inactive)	88.4% (inactive) and 92.1% (inactive)	101% (inactive) and 110% (inactive)	94.3% (inactive) and 96.4% (inactive)	73.1% (inactive) and 99.7% (inactive)	85.8% (inactive) and 103% (inactive)	
